Source: PubChem BioAssay (Tox21)
Results filed as inconclusive are left out. Unmarked numbers belong to inactive results. Unless noted, the call rests on the fitted dose curve.

Assay: qHTS assay to identify small molecule antagonists of the estrogen related receptor signaling pathway with the pleiotropic PPARgamma coactivator (PGC) from Tox21 10K library - cell viability counter screen (AID 1224840; active means well fitted cell-killing curve with a large enough effect in the repeat runs, not every such curve was filed as active; further: nearly all actives have a fitted effect of over 40% in size)
Conditions: PGC/ERR reporter cells viability, CellTiter-Fluor, 17.5 h; series mostly up to 92.4 µM; viability change, negative = cytotoxic: at the top concentration
Outline: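 Multiplexed viability counter screen in the PGC/ERR cell line: cells treated with DMSO-dissolved compounds for 17.5 hours at 37 C, then viability measured as CellTiter-Fluor fluorescence.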
On the % scale 0 is the no-effect control and ±100 the full control effect.

Going from CCOC(=O)C(C)(C)C to CC(CC(=O)O)CC(C)(C)C (stereo not drawn), the “viability change, negative = cytotoxic” value falls from 1.64% to -0.825%.

First: CCCCCCCC[Si](OCC)(OCC)OCC
Second: CCCCC(CC)C(=O)OC(C)C (stereo not drawn)
The “viability change, negative = cytotoxic” value of the first is higher: 5.49% for the first, 1.62% for the second.

First: CC(C)=CC(C)(C)C
Second: C=C[C@@H](C)CCC=C(C)C
The “viability change, negative = cytotoxic” value of the first is higher: 2.47% for the first, 1.64% for the second.

Going from COCCOCCOCCOC to CCCCC(CC)COC(=O)c1ccccc1 (stereo not drawn), the “viability change, negative = cytotoxic” value falls from 2.42% to -0.602%.

Going from O=C(O)c1ccccc1C(=O)Nc1ccc(S(=O)(=O)Nc2nccs2)cc1 to CC(=O)OCC(=O)[C@@]1(O)[C@H](OC(C)=O)C[C@H]2[C@@H]3CCC4=CC(=O)C=C[C@]4(C)[C@@]3(F)[C@@H](O)C[C@@]21C, the “viability change, negative = cytotoxic” value rises from 0.289% [at 42.5 µM] to 15.6% [at 42.5 µM].

In the case of CCCCCC1Nc2cc(C(F)(F)F)c(S(N)(=O)=O)cc2S(=O)(=O)N1 (stereo not drawn), the “viability change, negative = cytotoxic” value is reported as 17.6% [at 42.5 µM].

Assay: qHTS assay to identify small molecule agonists of the hypoxia (HIF-1) signaling pathway - cell viability counter screen (AID 1224844); further: nearly all actives have a fitted effect of over 50% in size
Conditions: HRE-bla ME-180 viability, CellTiter-Glo luminescence, 17 h; series mostly up to 76.8 µM; activity change, negative = cytotoxicity: at the top concentration
Outline: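 Cytotoxicity was measured in parallel with the HRE-driven beta-lactamase readout: after 17 hrs of compound exposure at 37C, HRE-bla ME-180 cells received CellTiter-Glo and luminescence was recorded 30 min later.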

Compared with CC1=CC[C@H](CC=O)C1(C)C, CCOC(=O)C(C)(C)C is lower in “activity change, negative = cytotoxicity” value: 4.52% for the first, -7.02% for the second.

First: C[Si]1(C)N[Si](C)(C)N[Si](C)(C)N1
Second: CC(C)=CC(C)(C)C
The “activity change, negative = cytotoxicity” value of the first is lower: 1.57% for the first, 4.04% for the second.

Compared with CCC(O)C(C)(C)C (stereo not drawn), CC(CC(=O)O)CC(C)(C)C (stereo not drawn) is lower in “activity change, negative = cytotoxicity” value: 0.382% for the first, -8.29% for the second.

Going from O=C(O)c1ccccc1C(=O)OCc1ccccc1 to CC1=NN(c2ccc(S(=O)(=O)O)cc2)C(=O)C1N=Nc1ccccc1 (stereo not drawn), the “activity change, negative = cytotoxicity” value rises from -0.973% to 2.15%.

Compared with C=CCOCC(O)CCl (stereo not drawn), C=C[C@@H](C)CCC=C(C)C is higher in “activity change, negative = cytotoxicity” value: -8.94% for the first, 2.06% for the second.

Compared with FC(F)(F)/C(=N\OCC1OCCO1)c1ccc(Cl)cc1, CCCCC(CC)COC(=O)c1ccccc1 (stereo not drawn) is lower in “activity change, negative = cytotoxicity” value: 22.3% for the first, 0.0387% for the second.

Going from C1=C\CC/C=C\CC/1 to O=S1(=O)CCCC1, the “activity change, negative = cytotoxicity” value falls from 14% to 6.07%.

First: CCCCCCCCCCCCC1CO1 (stereo not drawn)
Second: CCCCCCCC[Si](OCC)(OCC)OCC
The “activity change, negative = cytotoxicity” value of the first is higher: 0.344% for the first, -1.38% for the second.

First: CC(=O)OC(C)c1ccccc1 (stereo not drawn)
Second: COc1cc([N+](=O)[O-])ccc1N
The “activity change, negative = cytotoxicity” value of the first is lower: 5.96% for the first, 14% for the second.

First: CCOC(=O)CCCCCCCCC(=O)OCC
Second: CCCCC(CC)C(=O)OC(C)C (stereo not drawn)
The “activity change, negative = cytotoxicity” value of the first is higher: 2.93% for the first, 2.54% for the second.

Compared with CCCO, C/C=C(\C)C(=O)OCC/C=C\CC is higher in “activity change, negative = cytotoxicity” value: 3.99% for the first, 5.13% for the second.

Compared with Nc1cc(S(=O)(=O)O)ccc1S(=O)(=O)O, Nc1cc(Cl)cc(S(=O)(=O)O)c1O is lower in “activity change, negative = cytotoxicity” value: 5.45% for the first, -1.53% for the second.

With COCCOCCOCCOC the “activity change, negative = cytotoxicity” value was 6%.

Compared with COCC(=O)Nc1c(I)c(C(=O)NCC(O)CO)c(I)c(C(=O)N(C)CC(O)CO)c1I (stereo not drawn), CC(=O)N(CC(O)CO)c1c(I)c(C(=O)NCC(O)CO)c(I)c(C(=O)NCC(O)CO)c1I (stereo not drawn) is higher in “activity change, negative = cytotoxicity” value: -0.0389% [at 35.3 µM] for the first, 4.71% [at 35.3 µM] for the second.

Going from NS(=O)(=O)c1cc2c(cc1Cl)NC(C(Cl)Cl)NS2(=O)=O (stereo not drawn) to CCC1Nc2cc(Cl)c(S(N)(=O)=O)cc2S(=O)(=O)N1 (stereo not drawn), the “activity change, negative = cytotoxicity” value falls from 6.27% [at 35.3 µM] to -1.61% [at 35.3 µM].

Compared with OC(CCN1CCCCC1)(c1ccccc1)c1ccccc1, O=C(O)c1ccccc1C(=O)Nc1ccc(S(=O)(=O)Nc2nccs2)cc1 is lower in “activity change, negative = cytotoxicity” value: 7.68% [at 35.3 µM] for the first, 3.31% [at 35.3 µM] for the second.

First: CC(=O)N1CCN(c2ccc(O)cc2)CC1
Second: Cc1ccc(C(=O)C(=O)O)cc1C
The “activity change, negative = cytotoxicity” value of the first is lower: -0.0728% [at 35.3 µM] for the first, 2.84% [at 35.3 µM] for the second.

First: CC(=O)OCC(=O)[C@@]1(O)[C@H](OC(C)=O)C[C@H]2[C@@H]3CCC4=CC(=O)C=C[C@]4(C)[C@@]3(F)[C@@H](O)C[C@@]21C
Second: CCCCCC1Nc2cc(C(F)(F)F)c(S(N)(=O)=O)cc2S(=O)(=O)N1 (stereo not drawn)
The “activity change, negative = cytotoxicity” value of the first is lower: -7.74% [at 35.3 µM] for the first, -1.19% [at 35.3 µM] for the second.

Compound Nc1ccc(/C=C/c2ccc(N)cc2S(=O)(=O)O)c(S(=O)(=O)O)c1 has an activity change, negative = cytotoxicity of -0.74% [at 0.29 µM].

Compound O=C(Nc1cccc(C2=NCCN2)c1)Nc1cccc(C2=NCCN2)c1 has an activity change, negative = cytotoxicity of 3.42% [at 15.8 µM].
